Screens from PubChem BioAssay.
PD-1 reverse act: activators reversing PD-1 mediated T-cell inhibition, primary screen, luminescence, primary human CD4 T cells, PD-L1 beads; activation, % (no concentration beside the values); 29,000 tested, under 10 active; AID 2316, 2010; CellTiter-Glo 96 h; call rule not given here
NOMO-1 viab: NOMO-1 AML cell viability reduction, primary screen, STK33 inhibitor project, CellTiter-Glo luminescence; NOMO-1 AML viability, 72 h; inhibition, % (test concentration not listed); 37,000 tested, 7.5% active; AID 2330, 2010; in the data active = inhibition above about 80%
STK33 inh: STK33 kinase inhibitors, primary screen, biochemical, luminescence, ADP-Glo, MBP substrate. AID 2322, 2010. 27,000 tested, 0.44% active. Serine/threonine-protein kinase 33 (Homo sapiens), Q9BYT3. inhibition, % at 12.5 µM; in the data active = inhibition above about 20%
Target sequence (Q9BYT3 whole entry, looked up): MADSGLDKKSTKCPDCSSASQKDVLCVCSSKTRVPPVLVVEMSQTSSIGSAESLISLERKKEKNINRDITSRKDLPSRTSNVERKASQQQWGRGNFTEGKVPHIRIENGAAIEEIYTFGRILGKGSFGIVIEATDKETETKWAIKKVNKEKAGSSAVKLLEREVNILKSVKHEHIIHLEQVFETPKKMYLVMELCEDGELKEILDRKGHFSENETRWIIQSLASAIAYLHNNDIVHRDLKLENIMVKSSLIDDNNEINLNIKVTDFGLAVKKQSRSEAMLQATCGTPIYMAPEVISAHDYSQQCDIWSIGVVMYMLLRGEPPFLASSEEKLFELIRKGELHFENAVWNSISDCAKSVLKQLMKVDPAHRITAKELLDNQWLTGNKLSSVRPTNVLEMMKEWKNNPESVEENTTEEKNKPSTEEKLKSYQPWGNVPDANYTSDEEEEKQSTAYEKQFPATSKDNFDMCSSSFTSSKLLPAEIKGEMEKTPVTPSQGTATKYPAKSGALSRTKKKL
A number is an active result; n = inactive; u = inconclusive; x = no result shown. Shown is part of a subset that was picked to be rich in hits.

SMILES	PD-1 reverse act	NOMO-1 viab	STK33 inh
Cc1ccc(C(=O)c2coc3ccc(O)cc23)o1	n	n	x
C[C@@H]1CN([C@H](C)CO)C(=O)c2cc(NC(=O)NC3CCCCC3)ccc2O[C@@H]1CN(C)Cc1ccc(C(=O)Nc2ccccc2N)cc1	n	99	x
O=C(/C=C/c1ccccc1)Oc1ccc2ccccc2c1	n	n	x
Cc1cc2nc(Nc3nc4ccccc4c(=O)[nH]3)nc(C)c2cc1C	n	126.8	n
C[C@H]1CN([C@@H](C)CO)C(=O)c2cccc(NC(=O)c3cnccn3)c2O[C@H]1CN(C)Cc1ccc(C(=O)O)cc1	n	n	x
Cc1ccc(C)c(-n2nnnc2SCC(=O)Nc2ccc(F)cc2)c1	n	n	n
C[C@@H]1CN([C@@H](C)CO)C(=O)c2cccc(NC(=O)C3CCCCC3)c2O[C@H]1CN(C)Cc1ccc(C(F)(F)F)cc1	n	105.3	x
C[C@H]1CN([C@@H](C)CO)C(=O)c2cc(NS(=O)(=O)c3ccccc3)ccc2O[C@H]1CN(C)Cc1ccc(C(=O)Nc2ccccc2N)cc1	n	u	x
COc1ccc(-c2cc(=O)c3c(O)c(OC)c(O[C@@H]4O[C@H](CO)[C@@H](O)[C@H](O)[C@H]4O[C@@H]4O[C@@H](C)[C@H](O)[C@@H](O)[C@H]4O)cc3o2)cc1	n	n	n
Cc1ccc(N(CC(=O)Nc2ccc(F)cc2)S(C)(=O)=O)cc1	n	n	n
CC(C)S(=O)(=O)c1csc(C(=O)OCC(=O)c2ccc(Cl)cc2)c1N	n	n	x
Cc1cccc(C)c1NC(=O)CSc1nc(-c2ccccc2)c(-c2ccccc2)[nH]1	n	n	n
C[C@@H]1CN([C@H](C)CO)C(=O)c2cccc(NC(=O)Nc3ccccc3)c2O[C@H]1CN(C)Cc1ccc(C(=O)O)cc1	x	n	x
C[C@H]1CN([C@@H](C)CO)C(=O)Cc2cc(NS(=O)(=O)c3ccc(F)cc3)ccc2O[C@H]1CN(C)Cc1ccc(C(=O)Nc2ccccc2N)cc1	n	140	x
C[C@H]1CN([C@@H](C)CO)C(=O)Cc2cc(NC(=O)Nc3ccc(F)cc3)ccc2O[C@@H]1CN(C)Cc1ccc(C(=O)Nc2ccccc2N)cc1	n	n	x
CNC(=O)c1c(N)sc2c1CCCCC2	n	126	x
C[C@@H]1CN([C@@H](C)CO)C(=O)c2cc(NS(=O)(=O)c3ccc(Cl)cc3)ccc2O[C@@H]1CN(C)Cc1ccc(Cl)c(Cl)c1	n	116	x
Cc1c(Cl)cccc1NC(=O)C(C)N(c1ccc(Oc2ccccc2)cc1)S(C)(=O)=O (stereo not given)	n	n	n
Cc1ccccc1NC(=O)CSc1nc(N)c2c3c(sc2n1)COC(C)(C)C3	x	n	n
c1ccc(SCCN2CCN(CCSc3ccccc3)CC2)cc1	n	n	x
CCCn1nnc(NC(=O)COc2ccc(Cl)cc2C)n1	n	n	n
COCCCNc1ncnc(N)c1[N+](=O)[O-]	n	n	n
CC1=NN(c2ccccc2)C(=O)C1C (stereo not given)	n	n	n
CN1CCc2cc(Cl)c(O)cc2[C@@H](c2ccccc2)C1	x	n	n
Oc1c(C(c2ccncc2)N2CCCC2)ccc2cccnc12 (stereo not given)	n	143	x
SMILES	PD-1 reverse act	NOMO-1 viab	STK33 inh
Cc1ccc(S(=O)(=O)Nc2ccc3c(c2)C(=O)N([C@@H](C)CO)C[C@@H](C)[C@@H](CN(C)Cc2ccc(Cl)c(Cl)c2)O3)cc1	n	117	x
C[C@@H]1CN([C@H](C)CO)C(=O)c2cccc(NC(=O)C3CCCCC3)c2O[C@@H]1CN(C)Cc1ccc(-c2ccccc2)cc1	n	109.7	x
Cc1cc(C)c(C#N)c(SCC(=O)c2cc3ccccc3oc2=O)n1	x	n	n
C[C@@H]1CN([C@H](C)CO)C(=O)c2cccc(NC(=O)C3CC3)c2O[C@@H]1CN(C)Cc1ccc(-c2ccccc2)cc1	n	n	x
COC(=O)NCC12CC3CC(CC(C3)C1)C2	n	n	n
O=C(c1nn2c(C(F)(F)F)cc(-c3cccs3)nc2c1Cl)N1CCCc2ccccc21	n	107	n
COc1cc(NC(=O)COc2ccc3ccccc3c2Br)c(OC)cc1Cl	n	126	n
COc1ccc(CN(C)C[C@H]2Oc3ccc(NC(=O)Nc4ccc(C(F)(F)F)cc4)cc3C(=O)N([C@H](C)CO)C[C@H]2C)cc1	x	129	x
COc1ccc(Cl)cc1NC(=O)C(C)NS(=O)(=O)c1ccc(Br)cc1 (stereo not given)	n	n	n
COC(=O)COc1cccc(NC(=O)c2ccc(-c3ccccc3)cc2)c1	n	112.6	n
C[C@H](CO)N1C[C@H](C)[C@H](CN(C)C(=O)NC2CCCCC2)Oc2ccc(NC(=O)Nc3ccc(C(F)(F)F)cc3)cc2CC1=O	n	n	n
N/C(=N\O)c1ccc(Cl)cc1	n	n	x
C/C=C(/C)C(=O)OC1c2c(ccc3ccc(=O)oc23)OC(C)(C)C1OC(=O)/C(C)=C\C (stereo not given)	n	111	n
CCOC(=O)c1c(NC(=O)c2ccccc2[N+](=O)[O-])sc2c1CCCCCC2	x	x	n
COc1ccc(S(=O)(=O)Nc2ccc3c(c2)C(=O)N([C@@H](C)CO)C[C@@H](C)[C@H](CN(C)Cc2ccc(-c4ccccc4)cc2)O3)cc1	n	122	x
C[C@H](C[C@@H](O)[C@](C)(O)[C@H]1CC[C@@]2(O)C3=CC(=O)[C@@H]4C[C@@H](O)[C@@H](O)C[C@]4(C)C3CC[C@]12C)C(C)(C)O (stereo not given in full)	n	n	n
COc1ccc(NC(=O)N(C)C[C@@H]2Oc3ccc(NC(=O)CCCCCC(=O)Nc4ccccc4N)cc3CC(=O)N([C@H](C)CO)C[C@H]2C)cc1	n	n	x
Cc1cc(Nc2ccc(F)cc2)nc(SCc2c(Cl)cccc2Cl)n1	n	n	x
O=C1N=C(c2cccc(O)c2)c2ccccc2Nc2ccccc21	n	n	n
C[C@@H]1CN([C@H](C)CO)C(=O)Cc2cc(NS(=O)(=O)c3ccccc3)ccc2O[C@@H]1CN(C)Cc1ccc(C(=O)Nc2ccccc2N)cc1	n	116	x
CC(C)[C@H](N)C(=O)N[C@@H](Cc1c[nH]c2ccccc12)C(=O)O	x	n	n
Cc1cc(Cl)ccc1OC(C)C(=O)Nc1cccc(NC(=O)c2ccco2)c1 (stereo not given)	x	n	n
CC(C)NC(=O)Nc1ccc2c(c1)CC(=O)N([C@@H](C)CO)C[C@H](C)[C@H](CN(C)Cc1ccc(Oc3ccccc3)cc1)O2	x	n	n
